Potency and outcome data for 28 compounds are collected here from PubChem BioAssay (Tox21).

Assay [1] can be described thus: qHTS assay to identify small molecule antagonists of the glucocorticoid receptor (GR) signaling pathway - cell viability counter screen (AID 720693). Note: nearly all actives have a fitted effect of over 55% in size. Note: potency is the fitted concentration of half-maximal effect.
Assay [2] in a line: qHTS assay for identifying genotoxic compounds that show differential cytotoxicity against isogenic chicken DT40 cell lines with known DNA damage response pathways - wild type cell line (AID 743012). Note: nearly all actives have a fitted effect of over 60% in size. Note: potency is the fitted concentration of half-maximal effect. The procedure, abridged:
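First, wild type DT40 cells were plated at 300 per well and equilibrated about 0.5 h at 37 C/5% CO2. Next, compounds in DMSO were added and exposure lasted 40 h. Finally, CellTiter-Glo was added for 30 min at room temperature and luminescence recorded.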
On the technique in general: qHTS replaces the single test concentration by a dilution series.

Assay [3] in a line: qHTS assay for identifying genotoxic compounds that show differential cytotoxicity against isogenic chicken DT40 cell lines with known DNA damage response pathways - Rev3 mutant cell line (AID 743014). Note: nearly all actives have a fitted effect of over 55% in size. Note: potency is the fitted concentration of half-maximal effect.
The nature of assay [4]: qHTS assay for identifying genotoxic compounds that show differential cytotoxicity against isogenic chicken DT40 cell lines with known DNA damage response pathways - Rad54/Ku70 mutant cell line (AID 743015). Note: nearly all actives have a fitted effect of over 60% in size. Note: potency is the fitted concentration of half-maximal effect.
Assay [5] can be described thus: qHTS assay to identify small molecule antagonists of the androgen receptor (AR) signaling pathway - cell viability counter screen (AID 743033; note: nearly all actives have a fitted effect of over 45% in size; note: potency is the fitted concentration of half-maximal effect).
Assay [6] deals with Androgen receptor (Homo sapiens) (UniProt P10275). In words: qHTS assay to identify small molecule antagonists of the androgen receptor (AR) signaling pathway (AID 743035; active = well fitted inhibition curve with a large enough effect in the signal ratio in the repeat runs, not every such curve was filed as active; the % refers to the signal ratio; note: potency is the fitted concentration of half-maximal effect). The method, boiled down: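 Beta-lactamase FRET read (2 h RT incubation with LiveBLAzer B/G) following 16 h of compound plus R1881 treatment of AR-UAS-bla HEK293 cells, which had been pre-incubated 4 h at 37C.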

For assay [7] the target is unchanged. Briefly: qHTS assay to identify small molecule agonists of the androgen receptor (AR) signaling pathway (AID 743036; active = well fitted activation curve with a large enough effect in the signal ratio in the repeat runs, with a control signal flat, not every such curve was filed as active; the % refers to the signal ratio). The procedure, abridged:
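Reporter line: GeneBLAzer AR-UAS-bla-GripTite (HEK293). Steps: plate cells, 4 h rest, add compounds, 16 h at 37C, add LiveBLAzer B/G substrate, 2 h at RT, read fluorescence.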

The target is the same in assay [8]. Briefly: qHTS assay to identify small molecule agonists of the androgen receptor (AR) signaling pathway using the MDA cell line (AID 743040; note: nearly all actives have a fitted effect of over 20% in size). The method, boiled down: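 Luminescence from ONE-Glo, read after 30 min at room temperature, reflects MMTV-driven luciferase in MDA-kb2 cells (AR- and GR-responsive). Treatment lasted 16 h at 37C, 0% CO2.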
Assay [9] can be described thus: qHTS assay to identify small molecule antagonists of the androgen receptor (AR) signaling pathway using the MDA cell line - cell viability counter screen (AID 743041; note: nearly all actives have a fitted effect of over 45% in size). The procedure, abridged: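 Viability counter screen run alongside the AR antagonist reporter: cells seeded 5 h before compound, R1881 added, 16 h incubation at 37C without CO2, fluorescent CellTiter-Fluor signal quantified.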

For assay [10], the target named is Androgen receptor (Homo sapiens) (UniProt P10275). In words: qHTS assay to identify small molecule antagonists of the androgen receptor (AR) signaling pathway using the MDA cell line (AID 743042; note: nearly all actives have a fitted effect of over 55% in size). The method, boiled down: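 MDA-kb2 cells (human breast carcinoma, stably carrying an MMTV-luciferase reporter responsive to AR and GR) were plated at 3,000 cells/well and preincubated 5 hr at 37C, then given compound plus R1881 agonist for 16 h. ONE-Glo luminescence was read.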

Structures are written as SMILES. Inconclusive results are not listed. Calls of active or inactive are those of the source. Unless noted, calls come from the whole dose curve; as a rule, active = well fitted curve in the direction sought with a large enough effect in the repeat runs; inconclusive = weak or mixed curves; inactive = no such curve, though single readings can be large; an effect the other way counts as inactive or inconclusive.

Chain of Androgen receptor (Homo sapiens) (P10275 whole entry, looked up): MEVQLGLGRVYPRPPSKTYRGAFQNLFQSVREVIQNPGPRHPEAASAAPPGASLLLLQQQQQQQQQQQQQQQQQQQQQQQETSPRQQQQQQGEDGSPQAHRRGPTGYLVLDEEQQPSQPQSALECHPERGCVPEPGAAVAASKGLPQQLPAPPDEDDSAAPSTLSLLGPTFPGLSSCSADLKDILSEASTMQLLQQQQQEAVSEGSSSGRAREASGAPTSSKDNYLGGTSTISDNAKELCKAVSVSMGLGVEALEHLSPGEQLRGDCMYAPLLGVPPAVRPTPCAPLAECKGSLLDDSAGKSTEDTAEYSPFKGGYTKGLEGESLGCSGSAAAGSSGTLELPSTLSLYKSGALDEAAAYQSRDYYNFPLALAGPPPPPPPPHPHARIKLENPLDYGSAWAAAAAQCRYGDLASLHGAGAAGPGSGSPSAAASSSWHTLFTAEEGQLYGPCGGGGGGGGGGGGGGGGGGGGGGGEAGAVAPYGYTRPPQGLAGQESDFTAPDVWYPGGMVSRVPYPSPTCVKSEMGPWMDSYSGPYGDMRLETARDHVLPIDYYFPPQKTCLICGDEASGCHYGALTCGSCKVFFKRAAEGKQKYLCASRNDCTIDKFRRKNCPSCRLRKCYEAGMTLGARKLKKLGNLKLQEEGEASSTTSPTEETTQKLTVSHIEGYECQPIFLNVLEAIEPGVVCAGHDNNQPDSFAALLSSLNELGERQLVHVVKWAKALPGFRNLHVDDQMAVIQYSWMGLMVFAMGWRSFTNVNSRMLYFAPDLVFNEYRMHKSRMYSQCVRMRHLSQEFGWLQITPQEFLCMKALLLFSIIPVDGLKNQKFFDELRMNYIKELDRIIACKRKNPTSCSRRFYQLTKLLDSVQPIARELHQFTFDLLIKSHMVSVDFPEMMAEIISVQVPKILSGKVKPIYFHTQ

As for `CCC(=O)OC`, the Potency entry in assay [1], in assay [2], in assay [3], in assay [4], in [5] and in [6] was “inactive” each time. Further, the Potency entry in assay [9] and in [10] was “inactive” throughout. Also, the outcome in assay [7] and in [8] was inactive.
`CCCC(C(=O)OCCN(CC)CC)(c1ccccc1)c1ccccc1`: the Potency entry in assay [1] is “inactive”. The Potency in [2] was 8.41 µM (active); in assay [3] it was 10.6 µM (active); in [4] it was 18.8 µM (active).
On to `CO[C@]1(NC(=O)CSC(F)F)C(=O)N2C(C(=O)O)=C(CSc3nnnn3CCO)CO[C@H]21`, for which the Potency result in [1], in [2], in [3], in [4], in assay [5] and in [9] was “inactive” throughout.
On to `O=C(Nc1cccc2c(=O)cc(-c3nn[nH]n3)oc12)c1ccc(OCCCCc2ccccc2)cc1`, for which the Potency entry in assay [1], in assay [2], in assay [3], in assay [4], in assay [5] and in [9] was “inactive” throughout.
With `CC(=O)OCC(=O)NCCCOc1cccc(CN2CCCCC2)c1`, the Potency entry in [1], in assay [2], in assay [3], in assay [4], in [5] and in assay [6] was “inactive” throughout. In addition, the Potency entry in [9] and in [10] was “inactive” throughout. Further, the outcome in assay [7] and in assay [8] was inactive.
For the compound `CC(=O)OCCN(CCOC(C)=O)c1ccc(N=Nc2ccc([N+](=O)[O-])cc2C#N)cc1`, the Potency entry in assay [1], in assay [5] and in assay [9] was “inactive” in each case. The Potency is 61.1 µM (active) in assay [2], 30.6 µM (active) in assay [3] and 30.6 µM (active) in assay [4].
Turning to `NC(=O)c1ccncc1`, the Potency entry in assay [1], in assay [2], in assay [3], in assay [4], in [5] and in [6] was “inactive” throughout. For the same compound, the Potency result in assay [9] and in assay [10] was “inactive” throughout. Also, the result in assay [7] and in assay [8] was inactive.
In the case of `FC(F)(F)c1ccccc1Cl`, the Potency entry in assay [1], in assay [2], in assay [3], in [4], in assay [5] and in assay [9] was “inactive” in each case.
On to `CCCCCCC(C)(C)C(=O)O`, for which the Potency result in [1], in assay [2], in assay [3], in assay [4], in assay [5] and in [9] was “inactive” throughout. Besides, the Potency entry in assay [10] is “inactive”. In addition, the compound was called inactive in [7] and in [8].
For the compound `CCC(C)(C)OC`, the Potency result in assay [1], in assay [2], in assay [3], in assay [4], in [5] and in [9] was “inactive” each time.
As to `CC[C@]1(O)C[C@H]2CN(CCc3c([nH]c4ccccc34)[C@@](C(=O)OC)(c3cc4c(cc3OC)N(C=O)[C@H]3[C@@](O)(C(=O)OC)[C@H](OC(C)=O)[C@]5(CC)C=CCN6CC[C@]43[C@@H]65)C2)C1`, the Potency entry in assay [1], in assay [5], in assay [9] and in [10] was “inactive” in each case. Moreover, the Potency in assay [2] was 0.0075 µM (active); in assay [3], 0.0053 µM (active); in assay [4], 0.0106 µM (active); in assay [6], 0.0338 µM (active). For the same compound, the call in assay [8] was inactive.
For `Cc1cc(C)c(N)cc1C`, the Potency entry in assay [1], in assay [2], in [3], in [4], in [5] and in [9] was “inactive” each time.
Consider `CC(C)(c1ccccc1)c1ccccc1`, for which the Potency result in assay [1], in [2], in assay [3], in assay [4], in assay [5] and in [9] was “inactive” throughout.
For `C=C1C[C@@]23CC[C@H]4[C@@](C)(CCC[C@@]4(C)C(=O)O[C@@H]4O[C@H](CO)[C@@H](O)[C@H](O)[C@H]4O)[C@@H]2CC[C@]1(O[C@@H]1O[C@H](CO)[C@@H](O)[C@H](O[C@@H]2O[C@H](CO)[C@@H](O)[C@H](O)[C@H]2O)[C@H]1O[C@@H]1O[C@H](CO)[C@@H](O)[C@H](O)[C@H]1O)C3`, the Potency entry in assay [1], in assay [2], in assay [3], in assay [4], in [5] and in assay [6] was “inactive” throughout. Besides, the Potency entry in [9] and in assay [10] was “inactive” in each case. Moreover, the result in assay [7] and in assay [8] was inactive.
With `CCCCOc1ccc(OCCCN2CCOCC2)cc1`, the Potency entry in [1], in assay [5] and in [9] was “inactive” throughout. The Potency in [2] is 2.54 µM (active); in assay [3] it was 1.01 µM (active); in assay [4], 2.27 µM (active).
In the case of `c1ccc2c(c1)CCc1ccccc1N2`, the Potency entry in [1] and in [2] was “inactive” throughout.
In the case of `CN1C(=O)N(c2ccccc2Br)Cc2cnc(Nc3ccc4c(c3)OCC(CO)O4)nc21` (stereo not given), the Potency in assay [1] was 13.8 µM (active); in [2], 7.7 µM (active); in assay [3] it was 9.69 µM (active); in assay [4], 6.86 µM (active); in assay [5], 43.6 µM (active).
Take `Nc1ncnc2c1ncn2[C@H]1CC[C@@H](CO)O1`: the Potency result in assay [1], in [3], in [5] and in assay [9] was “inactive” each time. In addition, the Potency in [2] is 26.6 µM (active); in [4] it was 23.7 µM (active).
As to `O=C(O)C[C@H](NC(=O)OCc1ccccc1)C(=O)O`, the Potency entry in assay [1], in [2], in [3], in [4], in assay [5] and in [9] was “inactive” throughout.
For `CC(C)=CCC1C(=O)N(c2ccccc2)N(c2ccccc2)C1=O`, the Potency result in [1] and in assay [5] was “inactive” in each case. Also, the Potency in assay [2], in assay [3] and in assay [4] was 16.8 µM (active) each time.
For `C[C@@H]1CN(CCCn2c3ccccc3c3ccccc32)C[C@H](C)N1`, in assay [1], the Potency result is “inactive”. In addition, the results for the Potency in [2], in assay [3] and in assay [4] were 9.44 µM (active), 7.5 µM (active) and 9.44 µM (active), respectively.
On to `Cc1[nH]cnc1CN1CCc2c(c3ccccc3n2C)C1=O`, for which the Potency result in [1], in assay [2], in assay [3], in assay [4], in assay [5] and in assay [9] was “inactive” in each case.
As for `O=C(O)CCC(=O)C(=O)O`, the Potency result in [1], in [2], in assay [3], in assay [4], in assay [5] and in assay [9] was “inactive” in each case.
Turning to `CC(CCC(=O)O)C(=O)O` (stereo not given), the Potency entry in [1], in [2], in assay [3], in [4], in [5] and in assay [9] was “inactive” in each case.
Turning to `Cc1cccc(N(C)C(=S)Oc2ccc3c(c2)CCC3)c1`, the Potency entry in assay [1] was “inactive”.
Turning to `CCCCCCCCCI`, the Potency entry in [1], in assay [2], in assay [3], in assay [4], in assay [5] and in assay [9] was “inactive” each time.
As for `Cc1ccccc1S`, the Potency result in assay [1], in assay [5] and in [9] was “inactive” in each case. Besides, the results for the Potency in assay [2], in [3] and in assay [4] were 34.6 µM (active), 27.5 µM (active) and 38.9 µM (active), respectively.
Regarding `C=COCC(C)C`, the Potency entry in assay [1], in [2], in assay [3], in assay [4], in assay [5] and in assay [9] was “inactive” each time.
